SW480 rerep: induces DNA re-replication in SW480 colon adenocarcinoma cells; SW480 DNA re-replication, Hoechst DNA content imaging, 48 h; Potency, µM (highest dose often 46.1 µM), without a hit: at the top dose re-replication activation, most hits filed as activators; 340,000 tested, 1.8% active; further: % of control where 0% means no effect; nearly all actives have a fitted effect of over 55% in size
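Hoechst fluorescence of nuclei (405 nm excitation, 500-530 nm emission) measured by plate-scanning imager after 48 hr compound exposure at 37 C; re-replication scored as increased number of nuclei with elevated intensity.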
KB-V1 MDR tox: kills drug-selected multidrug resistant KB-V1 cells; KB-V1 MDR cells viability, CellTiter-Glo, 72 h; Potency, µM (top dose mostly 46.1 µM), actives largely listed as cytotoxic; 400,000 tested, 3.4% active; AID 1347076; further: on the % scale 0 is the no-effect control and ±100 the full control effect; nearly all actives have a fitted effect of over 60% in size
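qHTS viability screen in drug-selected KB-V1 MDR cells: 72 h compound treatment at 37 degrees C, ATP luminescence end point.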
HT1080 IDH1KD tx: kills HT-1080 cells with IDH1 knockdown. HT-1080 IDH1 knockdown viability, ATP luminescence, 48 h. Potency, µM (doses to about 46.1 µM), inactives show top-dose activity, negative = toxicity, hits mostly cytotoxic. 360,000 tested, 2% active;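 further: 0% = DMSO wells and -100% = cell-free medium wells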
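Assay cells: HT-1080 with IDH1 knockdown, 750 per well, RPMI/5% FBS. Exposure: 48 h at 37 °C following 2 h pre-incubation. Read: CellTiter-Glo luminescence; fitted concentration-response, curve class assigned.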
MCF10A rereplic: induces DNA re-replication in MCF 10a normal breast cells; MCF 10A DNA re-replication, Hoechst nuclear intensity, 48 h; Potency, µM (top dose mostly 46.1 µM), without a hit: at the top dose activity, positive = re-replication, hits mostly activators; AID 624296; 350,000 tested, 2.9% active; further: % of control where 0% means no effect; nearly all actives have a fitted effect of over 50% in size
KB-3-1 tox: KB-3-1 parental cell cytotoxicity. 400,000 tested, 1.4% active. Potency, µM (doses to about 46.1 µM), actives largely listed as cytotoxic. AID 1347075. KB-3-1 viability, CellTiter-Glo ATP luminescence, 72 h; further: on the % scale 0 is the no-effect control and ±100 the full control effect; nearly all actives have a fitted effect of over 60% in size
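Screening of KB-3-1 cells (DMEM, 10% FBS, phenol-red free) ran from lowest to highest compound concentration; after 72 h at 37 °C viability was read luminescently and curves fitted.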
HT1080-NT tox: kills 2HG-producing HT-1080-NT fibrosarcoma cells. HT-1080-NT fibrosarcoma viability, CellTiter-Glo ATP luminescence, 48 h. Potency, µM (highest dose often 46.1 µM), inactives show at the highest dose activity, negative = less viability, actives largely listed as cytotoxic. 360,000 tested, 1.6% active. AID 686970;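 further: NT is the 2HG producing partner of a matched IDH1 knockdown line; 0% = DMSO-treated cells and -100% = media-only wells without cells; nearly all actives have a fitted effect of over 55% in size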
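750 cells/well, RPMI + 5% FBS; 2 h settle, compound pin-transfer, 48 h at 37 degrees C. CellTiter-Glo 10 min RT, luminescence. Normalized to DMSO and media-only wells.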
* = called active by the depositor; i = inactive; ? = inconclusive; . = not tested or not shown; [ ] = another dose, or the depositor's remark. Only some compounds are listed: those with a hit (about 7.9% of all), similar ones and a draw of the others. The call rests on the fitted dose curve; in most records, active means well fitted curve in the direction sought with a large enough effect; inconclusive means small, poorly fitted or top-dose-only effect, or another doubt; inactive means no such curve, though single readings can be large; an effect the other way counts as inactive or inconclusive. Potency means the concentration at half of the fitted maximal effect.

SMILES	SW480 rerep	KB-V1 MDR tox	HT1080 IDH1KD tx	MCF10A rereplic	KB-3-1 tox	HT1080-NT tox
O=S(=O)(Nc1cccc(C(F)(F)F)c1)c1ccc(-c2cnc(C3CC3)o2)cc1	.	8.2µM*	.	.	10µM*	.
CN=C1NC(C)(C)C2CCC(C)(CC2)S1	2%	i	6%	12µM*	i	7%
Cc1ccc(-c2nnn3c2nc(NC(C)C)c2ccccc23)cc1	?	i	-9%	16µM*	i	-8%
CCc1ccccc1NC(=O)COC(=O)c1cn(CC)c2nc(C)ccc2c1=O	.	i	.	.	i	.
Cc1ccc(CNC(=O)Cn2c(=O)cc(-c3ccccc3)c3c(C)nn(C)c32)cc1	.	i	.	.	i	.
CN1CCN(C(=O)CCN2C(=O)/C(=C\c3ccccc3F)SC2=S)CC1	?	i	?	23µM*	?	-13%
COc1ccccc1CNC(=O)c1cccc(NC(=O)N2CCSc3ncccc32)c1	.	i	.	.	i	.
Cc1ccc(C(C)C)c(OCC(=O)Nn2c(C)nc3ccccc3c2=O)c1	1%	i	-5%	-6%	i	-3%
O=C(NCc1ccccc1)c1cc(=O)nc2sc(-c3ccccc3)nn12	0%	13µM*	12%	11%	?	10%
CC(C)C(NC(=O)CSCc1ccc([N+](=O)[O-])cc1)C(C)C	-1%	18µM*	-2%	?	i	8%
COc1ccc(/C=C/CN2CCC(CO)(Cc3ccccc3Cl)CC2)cc1	?	?	23µM*	?	?	23µM*
Cc1ccccc1CN1C(=O)C2(c3ccccc31)N(c1ccccc1)C(=O)CS2(=O)=O (stereo not given)	.	i	.	.	i	.
COC(=O)[C@@]12C[C@@H](CC(=O)NCC34CC5CC(CC(C5)C3)C4)C(=O)N(CCc3ccc(OC)c(OC)c3)C1=CCC(C)(C)C2	.	23µM*	?	.	?	?
Cc1cc(C)c(NC(=O)C2CC(=O)N(Cc3ccccc3)C2)c(C)c1 (stereo not given)	16µM*	i	6%	-35%	i	13%
CCNC(=S)N(Cc1cccs1)Cc1cc2cc(OCC)ccc2[nH]c1=O	-5%	12µM*	11%	-6%	i	4%
O=C(Nc1ccccc1N1CCOCC1)c1ccc([N+](=O)[O-])s1	16µM*	?	?	?	?	?
COc1ccccc1C1=CC(=O)C[C@H](c2ccc(Cl)cc2)C1	?	i	?	22%	i	?
COc1cc(C(=S)N2CCCCC2)ccc1O	?	i	12%	-10%	i	7%
CCOC(=O)c1noc2ncn(CC(=O)Nc3ccc(C)c(F)c3)c(=O)c12	.	i	.	.	i	.
O=C(NCCN1CCOCC1)NC1(C(F)(F)F)Oc2ccc(Cl)cc2O1 (stereo not given)	9%	?	-33%	20%	4.6µM*	-21%
O=C(Nc1ccccc1)C1=C[C@@H](C2CC2)C[C@@H](OCCCCO)O1	-11%	7.3µM*	8%	-8%	i	9%
CC(C)C[C@@H]1NC(=O)[C@H](Cc2ccccc2)N(C)C(=O)[C@H](C)NC(=O)c2ccccc2NC(=O)[C@H](Cc2ccc(O)cc2)N(C)C1=O	-40%	i	-12%	3%	i	-20%
COc1ccc(Cl)c2sc(NC(=O)C3=COCCO3)nc12	5.2µM*	i	?	-3%	i	?
COc1ccc(-c2cnc3c(NC=O)cc(-c4ccc(C(=O)N5CCOCC5)cc4)cn23)cc1OC	.	?	21µM*	.	?	?
O=C(Nc1nc(-c2ccco2)c(-c2ccco2)s1)c1c(F)cccc1Cl	-1%	i	2%	20%	i	-9%
SMILES	SW480 rerep	KB-V1 MDR tox	HT1080 IDH1KD tx	MCF10A rereplic	KB-3-1 tox	HT1080-NT tox
CCCC(=O)N1CCC1(C)C(=O)Nc1ccc(C)c(C)c1 (stereo not given)	.	i	17%	.	i	19%
COc1cc(NC2=Nc3cccc4cccc2c34)cc(OC)c1OC	?	2.6µM*	?	?	i	?
CC(C)CCNC(=O)c1ccc2c(c1)ncn2C1CCCCC1	-14%	13µM*	-16%	25%	i	-1%
CCCS(=O)(=O)c1c(S(=O)(=O)CCC)c2cc(C(C)(C)C)ccn2c1C(=O)c1ccc(C)cc1	.	i	.	.	i	.
Cc1cc(N(C)Cc2ccccc2)n2nc(-c3ccc(C(C)(C)C)cc3)nc2n1	.	i	.	.	i	.
O=C(COc1ccc(F)cc1)Nc1ccc(C(=O)OCc2cc(=O)n3nc(C4CC4)sc3n2)cc1	.	?	.	.	i	.
COc1ccc(OC)c(NC(=O)c2c(NCc3ccc(N(C)C)cc3)sc3c2CCCC3)c1	.	i	.	.	i	.
CN(C)c1ccc(N=Nc2nc3ccccc3n2C)cc1	?	?	-5%	-1%	i	-1%
COCCN(C(=O)COC(=O)c1ccccc1Oc1ccccc1)c1c(N)n(Cc2ccccc2)c(=O)[nH]c1=O	21µM*	i	-1%	0%	?	-2%
O=C1C=C(Nc2ccccc2C(=O)O)c2ccccc2C1=O	36%	i	18µM*	30%	i	?
N#CC1=C(N)C2=CCCC[C@H]2[C@H](c2ccccc2)C1(C#N)C#N	4%	?	?	?	i	?
O=C(N/N=C/c1cccs1)c1n[nH]c2c1CCCC2	?	?	15µM*	?	?	21µM*
Cc1ccccc1NS(=O)(=O)c1cc(C(=O)Nc2cccc([N+](=O)[O-])c2)ccc1C	-1%	12µM*	21µM*	?	?	?
O=C(NCCc1csc(-c2ccc(F)cc2)n1)C(=O)Nc1ccc(Cl)cc1	.	i	.	.	i	.
CCN1CCN(C(=O)c2ccc3c(c2)N(Cc2ccc(C)cc2)CCS3)CC1	?	i	-1%	3%	i	-15%
O=C(OCC1CCCO1)c1ccc2c(c1)N(Cc1ccccc1Cl)C(=O)c1ccccc1S2(=O)=O (stereo not given)	.	i	.	.	i	.
COCCn1c(SCc2cccc([N+](=O)[O-])c2)nc2ccccc2c1=O	-7%	12µM*	?	9%	i	-27%

Assay outcomes (PubChem)
